This passage reports morphology score results from the supplement of paper PMC13380429.

The test system of this experiment is Vero E6 infected with SARS-CoV-2. As to the kind of experiment: morphology score (similarity to uninfected cells); higher = more like uninfected cells. Conditions: 24 h.
`COc1ccccc1OCC(O)CNC(C)C` (centres undefined) [moprolol] (10 µM) registered a morphology score of 0.0947.
`Oc1ccnc2cc(Cl)ccc12` [chloroxoquinoline] (10 µM): the morphology score was 0.159.
To `Clc1ccccc1C(c1ccccc1)(c1ccccc1)n1cccn1` (10 µM) belongs 0.0967; to `CN(Cc1ccccc1)C(=O)[C@H](Cc1ccc2ccccc2c1)NC(=O)[C@@H]1CCCN1C(=O)Nc1ccccc1[N+](=O)[O-]` (10 µM), 0.00351.
In turn, `Clc1cccc(/C=N/N=C/c2cccc(Cl)c2)c1` [3,3'-dichlorobenzaldazine] (10 µM) returned a morphology score of 0.288.
As to `COc1ccc(Cl)cc1[C@]1(F)C(=O)Nc2cc(C(F)(F)F)ccc21` [flindokalner] (10 µM), the morphology score was 0.165.
To `O=C(Oc1ccc([N+](=O)[O-])cc1)N1CCN(Cc2cccc(Oc3ccccc3)c2)CC1` (10 µM) belongs 0.162; to `CC1(C)CN(C(=O)c2ccc(-c3cccc4nc(NC(=O)C5CC5)nn34)cc2)C1` [solcitinib] (10 µM), 0.0939; to `CC(C)CN(C[C@@H](OP(=O)(O)O)[C@H](Cc1ccccc1)NC(=O)O[C@H]1CCOC1)S(=O)(=O)c1ccc(N)cc1` [fosamprenavir] (10 µM), -0.123.
`C[C@H]1C[C@H]2[C@@H]3CCC4=CC(=O)C=C[C@]4(C)[C@H]3C(=O)C[C@]2(C)[C@@]1(O)C(=O)CO` [Betapar (Meprednisone)] (10 µM) gave a morphology score of 0.0238.
Turning to `COc1ccc2c3c1O[C@H]1C[C@@H](O)C=C[C@@]31CCN(C)C2` [galantamine] (10 µM), the morphology score came to 0.113.
To `CCN(CC)C(=O)[C@@]1(c2ccccc2)C[C@H]1CN` [milnacipran] (10 µM) belongs 0.0186.
As to `NC[C@@](O)(c1ccc(Cl)cc1)c1ccc(-c2cn[nH]c2)cc1` (10 µM), the morphology score is 0.174.
The molecule `O=c1cc[nH]c(=O)[nH]1` [uracil] (10 µM) returned a morphology score of -0.002.
`Clc1ccc(CCCOCCCN2CCCCC2)cc1` [pitolisant] (10 µM): the morphology score turned out to be 0.243.
To `Oc1ccc(OCc2ccccc2)cc1` [monobenzone] (10 µM) belongs -0.207; to `CN(C)CCn1cc(S(=O)(=O)c2cccc(F)c2)c2cccnc21` (10 µM), -0.0241; to `CN1c2ccccc2C(NCCCCCCC(=O)O)c2ccc(Cl)cc2S1(=O)=O` (centres undefined) [tianeptine] (10 µM), 0.237.
`O=C(O)c1ccc(N2N=C(Cc3ccccc3)/C(=C\c3ccc(-c4ccccc4F)o3)C2=O)cc1` (10 µM) displayed a morphology score of -0.0825.
To `C=CCC1(CC(C)C)C(=O)NC(=O)NC1=O` [butalbital] (10 µM) belongs -0.0632; to `CCn1cnc2c(Nc3cccc(Cl)c3)nc(N[C@@H]3CCCC[C@@H]3N)nc21` (0.833333 µM), -0.35.
To `NC12CC3CC(CC(C3)C1)C2` [amantadine] (10 µM) belongs -0.265; to `O=C(O)Cn1nnc(-c2cc(N3CCC(Oc4cc(F)ccc4Br)CC3)no2)n1` (10 µM), 0.00994.
In the case of `Cc1nc2ccccc2c(-c2ccc3c4c(ccnc24)CCO3)c1[C@H](OC(C)(C)C)C(=O)O` (10 µM), the morphology score was determined as 0.0152.
Regarding `CN(C)C(=O)c1ccc(S(=O)(=O)c2ccc(NC(=O)[C@@](C)(O)C(F)(F)F)c(Cl)c2)cc1` (10 µM), the morphology score is 0.28.
As to `CCCCCCNC(=O)n1cc(F)c(=O)[nH]c1=O` [carmofur] (0.833333 µM), the morphology score is 0.222.
`COc1cc2c(cc1OC)C1CC(=O)C(CC(C)C)CN1CC2` (centres undefined) [tetrabenazine] (10 µM) came in with a morphology score of 0.159.
To `Cc1nccc2[nH]c(=O)ccc12` [medorinone] (10 µM) belongs 0.145; to `CC(=O)NC[C@H]1CN(c2ccc(-c3ccc(CNCc4cnn[nH]4)cc3)c(F)c2)C(=O)O1` [radezolid] (10 µM), 0.0332.
For `Cc1c(C)c2c(c(C)c1O)CCC(C)(C(=O)O)O2` (centres undefined) [trolox] (0.833333 µM), the morphology score is 0.0965.
`COc1ccc(-c2cc(=O)c3c(OC)c(OC)c(OC)c(OC)c3o2)cc1OC` [nobiletin] (10 µM): the morphology score came to 0.322.
To `N=C(NCCCCCCNC(=N)NC(=N)Nc1ccc(Cl)cc1)NC(=N)Nc1ccc(Cl)cc1` [chlorhexidine] (0.833333 µM) belongs 0.277; to `OCc1ccccc1O` [salicyl-alcohol] (10 µM), -0.0183.
In the case of `CN(CCOc1ccc(NS(C)(=O)=O)cc1)CCc1ccc(NS(C)(=O)=O)cc1` [dofetilide] (10 µM), the morphology score is 0.059.
Molecule `CCCC(CCC)C(=O)NCC(N)=O` [valrocemide] (10 µM) had a morphology score of 0.062.
To `CCCS(=O)(=O)Nc1ccc(F)c(C(=O)c2c[nH]c3ncc(-c4ccc(Cl)cc4)cc23)c1F` [vemurafenib] (10 µM) belongs 0.25; to `c1cc2c(c(N3CCNCC3)c1)OCCO2` [eltoprazine] (10 µM), 0.0367; to `COc1ccc2c(O[C@@H]3C[C@H]4C(=O)N[C@]5(C(=O)NS(=O)(=O)C6CC6)C[C@H]5/C=C\CCCCN(C)C(=O)[C@@H]4C3)cc(-c3nc(C(C)C)cs3)nc2c1C` [simeprevir] (10 µM), 0.0609.
To `CCCOc1ccc2[nH]c(NC(=O)OC)nc2c1` [oxibendazole] (10 µM) belongs -0.158.
